Results as given in PubChem BioAssay.
Calls of active or inactive are those of the source. Unless noted, no rule for the calls is given here.

Key:
[1] = compounds binding Alexa647 anti-His antibody – biochemical, small-molecule microarray, 635 nm fluorescence, artefact control for SMM control protein annotation, primary screen (AID 1128); details: higher = more signal;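 also: score merges feature fluorescence with signal-to-noise for each printed compound spot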
[2] = system: Human papillomavirus type 1a E7 protein (residues 1-88); test: HPV1a E7 small-molecule binders, primary screen, biochemical, small-molecule microarray, residues 1-88, 635 nm (AID 1129); details: small-molecule microarray binding, fluorescence 635 nm; higher = more signal
[3] = molecular target: Focal adhesion kinase 1 (Homo sapiens) (UniProt Q05397); test: PTK2 protein binding on printed compound slides – biochemical, small-molecule microarray, 635/667 nm fluorescence, BSA, DTT, primary screen (AID 1130); details: 635 nm fluorescence, higher = more signal;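 also: composite of spot emission at 667 nm and signal to noise over triplicate slides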
[4] = system: Fibrinogen (Alexa647-labelled); test: Alexa647-fibrinogen binding to printed small molecules – biochemical, small-molecule microarray, 635/667 nm fluorescence, artefact control for SMM control-protein annotation, profiling panel (AID 1131); details: fibrinogen-A647 binding fluorescence, higher = more signal;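 also: z-score merges 667 nm fluorescence with per-spot signal-to-noise over triplicate slides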
[5] = molecular target: Follistatin (Homo sapiens) (UniProt P19883); test: FST protein binding to printed compounds – biochemical, small-molecule microarray, 635/667 nm fluorescence, primary screen (AID 1132); details: 635 nm fluorescence, higher = more signal
[6] = molecular target: Fibroblast growth factor 2 (Homo sapiens) (UniProt P09038); test: basic fibroblast growth factor binding to printed compounds – biochemical, small-molecule microarray, 635/667 nm fluorescence, primary screen (AID 1133); details: FGF2, fluorescence 635/667, higher = more signal
[7] = JC-1 mitochondrial potential readout, lung cancer cells – cell-based, A549, JC-1 fluorescence, basal, 24 h, 100 nL, profiling panel (AID 1138); details: higher = more signal;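 also: A549 lung adenocarcinoma cells under basal conditions with no added stimulus; test concentration not given here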
[8] = system: Lefty1; test: Lefty1 protein binding to printed compounds – biochemical, small-molecule microarray, 635/667 nm fluorescence, primary screen (AID 1139); details: fluorescence 635/667, higher = more signal
[9] = system: wheat germ agglutinin (Triticum aestivum), Alexa647-labelled; test: Alexa647-WGA lectin binding to printed small molecules – biochemical, small-molecule microarray, 635/667 nm fluorescence, artefact control for SMM control-protein annotation, profiling panel (AID 1140); details: WGA-A647 binding, 635 nm fluorescence, higher = more signal;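 also: score merges 667 nm feature emission with signal to noise over triplicate slides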
[10] = molecular target: Luciferin 4-monooxygenase (Photinus pyralis) (UniProt P08659); test: inhibition of purified Photinus pyralis luciferase – biochemical, luminescence, purified enzyme, 2006 set, primary screen (AID 1141); details: purified firefly luciferase, SteadyGlo luminescence, 30 min; higher = more signal, called active from +8 up or from −8 down;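 also: cell-free assay with purified firefly luciferase at 100 ng per well in PBS; test concentration not given here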
[11] = system: Wnt5a (protein binding on small-molecule microarray); test: small molecules binding Wnt5a protein – biophysical, small-molecule microarray, 635/667 nm fluorescence, primary screen (AID 1142); details: 635 nm fluorescence, higher = more signal;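 also: fluorescence read at 667 nm with signal to noise per printed feature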
[12] = ATP-based viability of Huh7 replicon cells – cell-based, CellTiter-Glo luminescence, basal, 48 h, cytotoxicity control for HCV replication inhibitor project, primary screen (AID 1143); details: higher = more signal, called active from +8 up or from −8 down;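 also: Huh7 hepatoma cells carrying a hepatitis C replication reporter with no stimulus; test concentration not given here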
[13] = Pseudomonas biofilm growth suppression – PAO1 strain, BacTiter-Glo luminescence, LB-PBS, primary screen (AID 1144); details: P. aeruginosa PAO1 biofilm, 12 h, higher = more signal
[14] = basal CRE-LacZ reporter activity in PC12 – cell-based, unstimulated, primary screen (AID 1145); details: no forskolin, luminescence, 4.5 h, higher = more signal, called active from +8 up or from −8 down
[15] = forskolin-driven CRE-LacZ activity in PC12 – cell-based, CRE-LacZ reporter, forskolin-stimulated, primary screen (AID 1146); details: luminescence, 4.5 h, higher = more signal, called active from +8 up or from −8 down;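 also: PC12 cells with 6xCRE LacZ reporter stimulated by forskolin 10 µM; beta-galactosidase reporter signal reflecting CREB driven transcription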
[16] = molecular target: Streptavidin (Streptomyces avidinii) (UniProt P22629); test: compounds binding control protein streptavidin – biophysical, small-molecule microarray, 635/667 nm fluorescence, artefact control for SMM compound annotation, primary screen (AID 1147); details: higher = more signal;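 also: signal reflects streptavidin binding to arrayed compounds as a control protein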
[17] = probe aInhba binding on compound microarray – biochemical, small-molecule microarray, 635/667 nm fluorescence, primary screen (AID 1148); details: higher = more signal;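 also: score merges 667nm spot fluorescence with signal-to-noise for antibody binding to printed compounds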
[18] = molecular target: Torsin-1A (Homo sapiens) (UniProt O14656); test: TOR1A wild-type binding on microarray – cell lysate, small-molecule microarray, lysate, 635/667 nm, primary screen (AID 1149); details: COS7 hTOR1A-WT lysate, 635 nm fluorescence, higher = more signal
[19] = molecular target: Torsin-1A (Homo sapiens) (UniProt O14656); test: torsin A mutant lysate binding on microarrays – cell lysate, small-molecule microarray, COS7 lysate, 635/667 nm fluorescence, primary screen (AID 1150); details: COS7 hTOR1A mutant lysate, 635 nm fluorescence, higher = more signal;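 also: score pools 667 nm emission and signal to noise measuring lysate protein binding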
[20] = system: Sonic hedgehog protein (Shh); test: Sonic hedgehog microarray binding compounds – biochemical, small-molecule microarray, 635/667 nm fluorescence, primary screen (AID 1151); details: 635 nm fluorescence, higher = more signal;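 also: Shh protein binding to compounds spotted on small-molecule microarray slides; score combines spot fluorescence intensity with signal-to-noise across triplicate slides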

Focal adhesion kinase 1 (Homo sapiens), sequence (Q05397 whole entry, looked up): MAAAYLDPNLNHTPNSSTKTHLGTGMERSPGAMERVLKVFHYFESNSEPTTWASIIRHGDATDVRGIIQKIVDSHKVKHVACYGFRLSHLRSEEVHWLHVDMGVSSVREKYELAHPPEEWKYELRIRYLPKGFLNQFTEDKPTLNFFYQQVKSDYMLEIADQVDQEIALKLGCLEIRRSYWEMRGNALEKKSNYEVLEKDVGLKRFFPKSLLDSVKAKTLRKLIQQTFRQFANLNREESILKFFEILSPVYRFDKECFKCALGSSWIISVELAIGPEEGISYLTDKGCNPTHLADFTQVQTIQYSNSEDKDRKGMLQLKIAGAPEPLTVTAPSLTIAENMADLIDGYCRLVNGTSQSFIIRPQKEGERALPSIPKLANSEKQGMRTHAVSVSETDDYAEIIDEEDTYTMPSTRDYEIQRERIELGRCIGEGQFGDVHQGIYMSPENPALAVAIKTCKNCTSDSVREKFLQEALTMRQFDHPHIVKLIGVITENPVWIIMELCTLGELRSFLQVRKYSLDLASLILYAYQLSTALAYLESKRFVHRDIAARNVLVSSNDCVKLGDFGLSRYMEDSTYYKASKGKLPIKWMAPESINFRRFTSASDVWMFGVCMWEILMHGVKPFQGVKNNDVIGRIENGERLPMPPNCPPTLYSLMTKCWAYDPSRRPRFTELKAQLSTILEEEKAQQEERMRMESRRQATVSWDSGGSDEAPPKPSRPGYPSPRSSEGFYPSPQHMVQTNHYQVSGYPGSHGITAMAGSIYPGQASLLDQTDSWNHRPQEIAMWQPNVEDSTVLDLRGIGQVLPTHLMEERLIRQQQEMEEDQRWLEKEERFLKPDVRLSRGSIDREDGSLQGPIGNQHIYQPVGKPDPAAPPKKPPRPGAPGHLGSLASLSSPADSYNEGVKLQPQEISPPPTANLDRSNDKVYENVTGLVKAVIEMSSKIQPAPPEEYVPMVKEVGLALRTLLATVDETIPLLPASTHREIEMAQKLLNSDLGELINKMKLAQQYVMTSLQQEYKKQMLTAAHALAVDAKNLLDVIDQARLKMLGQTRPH
Torsin-1A (Homo sapiens), sequence (O14656 whole entry, looked up): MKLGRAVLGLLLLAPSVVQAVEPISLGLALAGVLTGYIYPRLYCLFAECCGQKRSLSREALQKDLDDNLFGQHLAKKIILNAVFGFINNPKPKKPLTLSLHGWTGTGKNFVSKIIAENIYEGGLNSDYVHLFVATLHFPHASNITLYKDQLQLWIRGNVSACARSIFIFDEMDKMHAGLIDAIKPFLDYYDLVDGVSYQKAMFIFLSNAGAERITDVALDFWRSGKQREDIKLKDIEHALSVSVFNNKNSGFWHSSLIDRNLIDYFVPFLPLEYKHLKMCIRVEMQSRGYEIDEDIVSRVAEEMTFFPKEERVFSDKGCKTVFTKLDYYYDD
Luciferin 4-monooxygenase (Photinus pyralis), sequence (P08659 whole entry, looked up): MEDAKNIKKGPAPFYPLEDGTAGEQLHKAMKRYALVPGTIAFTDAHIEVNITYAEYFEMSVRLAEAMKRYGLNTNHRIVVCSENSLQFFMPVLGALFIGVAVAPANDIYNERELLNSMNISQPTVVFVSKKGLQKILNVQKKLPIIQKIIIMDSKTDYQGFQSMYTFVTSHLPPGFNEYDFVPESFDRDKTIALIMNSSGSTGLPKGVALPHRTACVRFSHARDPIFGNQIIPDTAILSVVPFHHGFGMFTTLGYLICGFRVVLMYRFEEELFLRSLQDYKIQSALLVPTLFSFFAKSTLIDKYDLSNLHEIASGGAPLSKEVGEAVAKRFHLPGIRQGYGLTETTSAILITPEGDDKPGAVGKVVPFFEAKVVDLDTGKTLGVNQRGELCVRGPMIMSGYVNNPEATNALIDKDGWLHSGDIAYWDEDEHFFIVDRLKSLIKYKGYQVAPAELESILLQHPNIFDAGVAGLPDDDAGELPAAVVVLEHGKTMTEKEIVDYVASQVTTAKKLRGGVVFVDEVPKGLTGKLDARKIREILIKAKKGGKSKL
Fibroblast growth factor 2 (Homo sapiens), sequence (P09038 whole entry, looked up): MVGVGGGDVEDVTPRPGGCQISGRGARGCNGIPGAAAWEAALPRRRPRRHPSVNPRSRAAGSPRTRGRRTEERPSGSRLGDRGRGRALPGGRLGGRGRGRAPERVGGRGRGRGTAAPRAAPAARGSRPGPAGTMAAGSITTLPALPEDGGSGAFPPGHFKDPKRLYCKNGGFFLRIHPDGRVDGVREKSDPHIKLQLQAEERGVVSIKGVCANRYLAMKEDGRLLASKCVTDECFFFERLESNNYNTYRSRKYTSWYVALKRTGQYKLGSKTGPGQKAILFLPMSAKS
Follistatin (Homo sapiens), sequence (P19883 whole entry, looked up): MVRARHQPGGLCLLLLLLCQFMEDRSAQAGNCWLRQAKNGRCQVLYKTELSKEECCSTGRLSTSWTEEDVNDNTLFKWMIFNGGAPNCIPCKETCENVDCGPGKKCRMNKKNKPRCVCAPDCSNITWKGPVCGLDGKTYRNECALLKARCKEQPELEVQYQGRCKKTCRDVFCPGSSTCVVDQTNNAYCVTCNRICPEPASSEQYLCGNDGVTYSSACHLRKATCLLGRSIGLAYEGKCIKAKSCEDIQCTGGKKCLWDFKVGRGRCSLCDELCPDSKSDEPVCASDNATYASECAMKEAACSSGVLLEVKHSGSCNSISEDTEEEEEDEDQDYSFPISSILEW
Streptavidin (Streptomyces avidinii), sequence (P22629 whole entry, looked up): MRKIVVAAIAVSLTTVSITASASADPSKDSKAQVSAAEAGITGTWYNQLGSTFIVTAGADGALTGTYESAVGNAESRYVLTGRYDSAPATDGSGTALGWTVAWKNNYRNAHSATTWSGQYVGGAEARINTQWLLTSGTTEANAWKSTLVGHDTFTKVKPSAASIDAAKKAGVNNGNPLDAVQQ

Row | Structure (SMILES) | composite z-score [1] | composite z-score [2] | composite z-score [3] | composite z-score [4] | composite z-score [5] | composite z-score [6] | z-score [7] | composite z-score [8] | composite z-score [9] | z-score [10] | composite z-score [11] | z-score [12] | z-score [13] | z-score [14] | z-score [15] | composite z-score [16] | composite z-score [17] | composite z-score [18] | composite z-score [19] | composite z-score [20]
1 | CS(=O)(=O)CCOC(=O)C1=CC(CCCO)=CC(c2ccc(CN3CCCC3)cc2)N(Cc2cc3c(cc2Br)OCO3)C=C1C(=O)OCCS(C)(=O)=O (stereo not given) | 2.28 | 0.712 | 0.0113 | 0.971 | 0.694 | 0.382 | 3.39 | 0.666 | 0.914 | -1.78 (inactive) | 0.592 | -0.277 (inactive) | 0.814 (inactive) | 4.06 (inactive) | -1.45 (inactive) | 1.5 | 0.229 | 2.09 | 2.13 | 0.404
2 | COCCn1c(C(=O)N2CCCC2)cc2c1C[C@H]1CN(C(=O)c3ccccc3)[C@@](Cc3ccc(F)cc3)(C(=O)OC)[C@@H]21 | 0.346 | 1.27 | 1.61 | 1.02 | 0.35 | -0.703 | -0.328 | 0.108 | 0.845 | 3.4 (inactive) | 0.45 | -1.37 (inactive) | -0.727 (inactive) | -0.568 (inactive) | -0.442 (inactive) | 1.8 | -0.0931 | 1.42 | 2.2 | -0.554
3 | COC(=O)c1c(CC[C@@H](CO)NC(=O)N2CCC[C@H]2Cn2cc(-c3ccccn3)nn2)oc(C(C)=O)c1C(=O)OC | 0.0014 | 0.282 | 0.16 | -0.975 | -0.0633 | 0.123 | -0.53 | 0.427 | 0.0776 | 0.793 (inactive) | -0.249 | -1.44 (inactive) | -0.95 (inactive) | 0.395 (inactive) | -0.0037 (inactive) | -0.281 | -0.0178 | 0.0323 | 1.2 | 0.515
4 | COC(=O)[C@@]1(Cc2ccc(F)cc2)[C@H]2c3cc(C(=O)N4CCCC4)n(Cc4ccc(C)o4)c3C[C@H]2CN1C(=O)c1ccccc1 | 1.69 | 1.07 | 1.05 | 0.952 | 0.4 | -0.708 | 0.821 | 0.181 | 0.794 | -13.4 (active) | 0.709 | -2.77 (inactive) | 0.82 (inactive) | -0.182 (inactive) | -1.19 (inactive) | 1.39 | 0.0108 | 0.19 | 0.322 | -0.704
5 | COC(=O)[C@@]1(Cc2ccccc2)[C@H]2c3cc(C(=O)N4CCCC4)n(Cc4cccc5ccccc45)c3C[C@H]2CN1C(=O)c1ccccc1 | 2.46 | 1.17 | 0.971 | 0.51 | 0.184 | -0.0086 | 1.11 | -0.922 | 1.29 | 1.4 (inactive) | 1.67 | -2.97 (inactive) | 0.786 (inactive) | 1.73 (inactive) | 0.941 (inactive) | 2.82 | 1.52 | -0.0124 | 0.669 | -0.27
6 | O=C1NCC(=O)N2[C@@H]1C[C@@H](C(=O)O)[C@H]2c1cccc(OCCO)c1 | 1.85 | 1.34 | 4.87 | 0.654 | 1.52 | 1.5 | 0.221 | 1.84 | 1.45 | -0.707 (inactive) | 2.26 | -0.095 (inactive) | 4.41 (inactive) | 0.822 (inactive) | -0.393 (inactive) | 2.8 | 2.16 | 3.24 | 3.69 | 1.63
7 | O=C1[C@H]2C=C(Br)[C@H](C[C@@H]2c2ccccc2)[C@@]12CO2 | 0.828 | 0.253 | 0.004 | -0.0786 | 1.14 | 0.402 | -0.0698 | 0.785 | -0.21 | 0.266 (inactive) | 0.127 | -0.856 (inactive) | 0.552 (inactive) | 1.58 (inactive) | 4.2 (inactive) | 0.105 | 0.0528 | 0.175 | 0.273 | 0.982
8 | CN1C(=O)C2C=CC(C(O)c3ccc(I)cc3)N(N3CCCCC3)C2C1=O (stereo not given) | 1.09 | 1.21 | 0.578 | 0.924 | 1.24 | -0.148 | 0.158 | 0.459 | 1.2 | -1.05 (inactive) | 0.512 | -0.394 (inactive) | 0.175 (inactive) | 0.246 (inactive) | 0.818 (inactive) | 1.42 | 0.303 | 0.702 | 1.6 | 0.624
9 | COCCCNC(=O)[C@@]1(Cc2ccccc2N=[N+]=[N-])N=C(c2ccc(OCCCO)cc2)O[C@H]1c1ccccc1N=[N+]=[N-] | 1.73 | 1.22 | 0.912 | 0.849 | 1.25 | 0.836 | 0.332 | -0.0542 | 1.02 | -3.37 (inactive) | 0.266 | -4.63 (inactive) | -0.557 (inactive) | 0.834 (inactive) | -0.803 (inactive) | 1.14 | 0.3 | 0.328 | 1.05 | -0.319
